# A selection: hits, their analogues and other compounds. The true share with any hit is near 1.6%.
# ALOX12 inh – inhibitors of human 12S-lipoxygenase ALOX12; purified 12hLO, xylenol orange hydroperoxide absorbance; AID 1671190; P18054; Potency, µM (doses to about 108 µM), inactives show at the highest dose activity change, negative = inhibition, usual class: inhibitors; 580,000 tested, 1.1% active; note: % is set by controls: 0 for no effect and ±100 for the full control effect
# Target sequence (P18054 whole entry, looked up): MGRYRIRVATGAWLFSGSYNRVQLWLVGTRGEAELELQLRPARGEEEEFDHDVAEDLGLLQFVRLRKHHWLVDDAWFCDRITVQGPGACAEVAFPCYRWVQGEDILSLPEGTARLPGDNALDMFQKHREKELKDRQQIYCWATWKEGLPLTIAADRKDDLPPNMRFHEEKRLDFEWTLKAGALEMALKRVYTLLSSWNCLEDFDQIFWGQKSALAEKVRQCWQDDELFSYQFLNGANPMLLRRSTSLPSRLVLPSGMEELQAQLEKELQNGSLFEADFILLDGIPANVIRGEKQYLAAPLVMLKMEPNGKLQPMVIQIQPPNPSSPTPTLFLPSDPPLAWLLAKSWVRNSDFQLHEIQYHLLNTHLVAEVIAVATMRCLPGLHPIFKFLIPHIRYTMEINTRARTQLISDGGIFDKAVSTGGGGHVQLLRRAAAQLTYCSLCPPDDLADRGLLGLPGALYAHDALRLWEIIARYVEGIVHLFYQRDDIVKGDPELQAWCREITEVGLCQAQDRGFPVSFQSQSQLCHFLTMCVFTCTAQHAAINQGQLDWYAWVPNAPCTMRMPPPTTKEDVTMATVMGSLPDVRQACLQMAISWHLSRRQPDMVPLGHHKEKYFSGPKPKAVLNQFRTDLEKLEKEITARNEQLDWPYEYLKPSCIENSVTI
#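 Purified human 12hLO (150 nM final) in 25 mM Hepes, 0.01% Triton X-100, pH 7.0 was preincubated 15 min at room temperature with compound. Then 40 uM arachidonic acid was added, 30 min. Hydroperoxide was read by Fe-XO absorbance ratio 573/405 nm.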
# gsp agonist – activates gsp, the McCune-Albright syndrome mutation; gsp mutant cells, cAMP HTRF, 30 min; Potency, µM (titrated, usually from 76.9 µM), for the others: top-dose activation (cAMP increase), hits mostly activators; 340,000 tested, 0.13% active; AID 624287; active = well fitted activation curve with a large enough effect; inconclusive = small, poorly fitted or top-dose-only effect, or another doubt; inactive = no such curve, though single readings can be large or run the other way; cell line not stated here;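 note: phosphodiesterase inhibitor Ro 20-1724 added with compounds to block cAMP breakdown; nearly all actives have a fitted effect of over 60% in size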
#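 Cells stably selected in G418 were plated at 2000/well, grown 16-24 hr, then given compounds in DMSO with the PDE inhibitor […] (300 uM solution added) for 30 min at 37C; cAMP was read by HTRF.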
# FUS suppressor – suppressors of FUS proteinopathy in yeast. 390,000 tested, 0.24% active. S. cerevisiae FUS-expressing, growth rescue, OD600, 24 h. Potency, µM (highest dose often 76.6 µM), usual class: activators;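 note: plate controls were DMSO vehicle for no effect and reference control for full effect; nearly all actives have a fitted effect of over 55% in size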
#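 Yeast FUS proteinopathy model; galactose-induced FUS (2%), starting OD 0.005. Cpds in dilution series, 24hr, 30C, 99% humidity. Abs 600 nm growth. Pos ctrl CP55940 (top 92uM final); neg ctrl DMSO.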
# Mito fusion act – inhibitors of mitochondrial division or activators of mitochondrial fusion; Potency, µM (titrated, usually from 46.1 µM), for the others: at the top dose growth rescue (activation), most hits filed as activators; 320,000 tested, 0.23% active; AID 485298; S. cerevisiae fusion-defective mutant growth rescue, CellTiterGlo 48 h; note: % of control where 0% means no effect; nearly all actives have a fitted effect of over 45% in size
#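 Temperature-sensitive fusion-defective S. cerevisiae (e.g. fzo1-1, mgm1-5) were grown with compound in YPEG medium (3% ethanol, 3% glycerol) for 48 hours at 37C. Growth rescue was measured as viability by CellTiterGlo luminescence after 10 minutes at ambient.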
# gsp antagonist – antagonists of gsp mutant (McCune-Albright syndrome); 340,000 tested, 0.4% active; Potency, µM (top dose mostly 76.9 µM), inactives show top-dose activity change, negative = inhibition, most hits filed as inhibitors; gsp-mutant cells, cAMP HTRF, 30 min; calls by dose curve; cell line not stated here;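 note: intracellular cAMP measured with PDE inhibitor Ro 20-1724 present during compound exposure; % is set by controls: 0 for no effect and ±100 for the full control effect; nearly all actives have a fitted effect of over 65% in size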
#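 Cells, 2000/well, grown 16–24 h in DMEM 10% FBS with 0.5 mg/ml G418, then compounds plus […] (300 uM addition stock), 30 min at 37C. cAMP read by HTRF (cAMP-d2 and anti-cAMP antibody-K in lysis buffer) after 30 min RT.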
# * hit, by the source's call; i = inactive; ? = inconclusive; / = not tested or not shown; ! = not active in a repeat; [ ] = another dose, or the depositor's remark. Unless noted, calls come from the whole dose curve; as a rule, active = well fitted curve in the direction sought with a large enough effect; inconclusive = small, poorly fitted or top-dose-only effect, or another doubt; inactive = no such curve, though single readings can be large; an effect the other way counts as inactive or inconclusive. Potency is the fitted concentration of half-maximal effect.
SMILES,ALOX12 inh,gsp agonist,FUS suppressor,Mito fusion act,gsp antagonist
COc1ccc(/C=C2/C(=O)ON=C2C)cc1Cl,7.9µM*,-10%,i,4%,-4%
Cc1ccc(NC(=O)CSc2nc(O)cc(=O)n2-c2ccc(C)cc2)cc1,2.2µM*,-58%,i,13%,2%
COc1ccc(N2CCN(c3nc(=S)n(-c4ccccc4)c(C)c3C(C)=O)CC2)cc1,40µM*,8%,i,-15%,-9%
COc1cc2c(cc1OC)C(c1ccccc1)N(CC(O)CO)CC2 (stereo not given),15%,/,/,/,/
O=C(C1CCCN(Cc2ccccc2)C1)N1CCCCC1 (stereo not given),?,-10%,i,0%,12%
CC(C)c1ccc(NC(=O)c2cc([N+](=O)[O-])ccc2N2CCOCC2)cc1,?,-1%,?,-7%,-12%
Cc1ccc(OC2(C(=O)N[C@H]3CCc4ccccc43)CCNCC2)cc1,-6%,/,/,/,/
CC(C)CNC(=O)COC(=O)c1cncc(Br)c1,-22%,-2%,4.5µM*,1%,6%
COCCNC(=O)c1cc(-c2ccccc2)nn1CC1CC(c2cccc([N+](=O)[O-])c2)=NO1 (stereo not given),7%,-8%,i,/,-14%
Cc1ccc(Nc2nc(-c3ccc(O)c(O)c3)cs2)nc1,22µM*,0%,?,-7%,-1%
CCOC(=O)N1CCN(C(=O)c2oc3ccc(S(=O)(=O)N4CC(C)CC(C)C4)cc3c2C)CC1 (stereo not given),0%,3%,i,3%,35µM*
Cc1cc(=O)n(CC(=O)NC(C)c2ccccc2)c2c1c(C)nn2C (stereo not given),50µM*,/,i,/,/
O=C(CC[C@@H]1CNC(=O)[C@@H]2C[C@H](NC(=O)c3ccccc3)CN12)NCc1ccc(F)cc1,32µM*,/,/,/,/
Cc1ccnc(NC(=O)c2ccc3nc(C)c(C)nc3c2)c1,19%,/,/,/,/
O=C(C1=C(O)C(=O)N(CCN2CCOCC2)C1c1cccc(O)c1)c1cc2ccccc2o1 (stereo not given),-27%,?,/,0%,11%
COc1cc(/C=C2/SC(=O)NC2=O)ccc1OCc1ccccc1,-6%,-41%,i,13%,32µM*
Cc1ccccc1-c1nc(-c2ccccn2)no1,-12%,2%,i,-3%,8%
CC1CCN(C(=O)CN(C)CC(=O)Nc2c(Cl)cccc2Cl)CC1,30%,/,/,/,/
CCOC(=O)C1=C(O)C(=O)NC(c2ccccc2)=C(OCC)C1,?,-68%,i,/,-8%
O=c1c2cnc(N3CCCCC3)nc2ccn1-c1ccccc1F,10%,/,/,/,/
Cc1cc(=O)[nH]c(SCC(=O)c2c(N)n(C)c(=O)n(C)c2=O)n1,?,25µM*,i,1%,36%
CCc1c(C)sc(NC(=O)C2CC2)c1C#N,28µM*,/,/,/,/
Cc1ccc(Cc2c(-c3ccc(C#N)cc3)nc3ccc(Br)cn23)cc1,20µM*,19%,i,/,/
COc1cc(C(O)P(=O)(OC2CCCCC2)c2ccc(N(C)C)cc2)cc(OC)c1OC (stereo not given),-21%,-1%,i,-4%,-1%
O=C(c1cc(COc2ccc3ncccc3c2)on1)N1CCC(O)CC1,-5%,2%[15.4 µM],i,-2%,-8%
SMILES,ALOX12 inh,gsp agonist,FUS suppressor,Mito fusion act,gsp antagonist
COc1cccc(C2C(C(=O)c3cccs3)=C(O)C(=O)N2CCN2CCOCC2)c1 (stereo not given),?,30%,i,-3%,5%
O=C1Nc2ccccc2SC(c2ccccc2)C1O (stereo not given),13µM*,-28%,/,0%,15%
CCc1nc2sc3ccccc3c(=O)c2c(=O)n1Cc1ccco1,-21%,18%,32µM*,16%,-4%
FC(F)(F)c1ccc(-c2cnc([C@@H]3COCCN3Cc3ccccn3)[nH]2)cc1,34%[176 µM],/,/,/,/
CCn1ncc(Cl)c1CNC(=O)C1CCCN(S(=O)(=O)c2cnn(C)c2C)C1 (stereo not given),20%,/,/,/,/
O=C(NNc1ccccc1C(F)(F)F)c1sccc1Br,40µM*,24%,i,-1%,5%
O=C(C1=C(O)C(=O)N(CCN2CCOCC2)C1c1ccc(Br)cc1)c1cc2ccccc2o1 (stereo not given),?,?,?,0%,0%
CCCCCCn1c(N2CCN(Cc3c(Cl)cccc3Cl)CC2)nc2c1c(=O)[nH]c(=O)n2C,-44%,/,/,/,/
COc1ccc(OC)c(NC(=O)Nc2c(O)ccc3ccccc23)c1,?,-17%,i,/,-7%
N#Cc1ccc(OCC(=O)c2ccc(C3CCCCC3)cc2)cc1,-5%,/,/,/,/
CC(=O)c1ccc(N2CCN(S(=O)(=O)c3ccc(-c4cc(C)[nH]n4)s3)CC2)cc1,-18%,/,/,/,/
O=C(CSc1nc2ccccc2o1)Nc1nc(-c2ccccc2)cs1,-22%,-7%,i,16µM*,-6%
CC(Oc1ccc(Oc2ccccc2)cc1)C(N)=O (stereo not given),-72%,/,/,/,/
CC(C)(Oc1ccc(Cl)cc1)C(=O)NC1=NN(c2ccccc2)C(=O)C1,50µM*,16%,i,-3%,-5%
CC(C)CC(=O)Nc1ccc(N2CCN(C(=O)c3cccs3)CC2)cc1,-12%,4%[15.4 µM],i,-10%,1%
Oc1ccc(F)c2cccnc12,-29%,-22%[15.4 µM],i,2%,1%
Cc1ccc(/C=C2/NC(=O)N(Cc3ccccc3)C2=O)o1,32µM*,-1%,i,18%,1%
CCOC(=O)c1ccc(S(=O)(=O)Nc2cc(C(=O)O)ccc2Cl)cc1,?,-5%[15.4 µM],i,0%,/
O=C1c2ccccc2NC(c2cn[nH]c2-c2ccc(Cl)cc2)N1O (stereo not given),-2%,-16%,25µM*,14%,1%
C=CCNC(=O)COC(=O)c1cc(-c2ccc(Cl)s2)nc2ccccc12,-9%,/,/,/,/
N=c1c2c(ccn1Cc1ccccc1)Oc1ccc3ccccc3c1C2c1ccccc1 (stereo not given),/,/,14µM*,/,/
COc1ccc2ccccc2c1C1CC(=O)N2CN(C3CCCCC3)CSC2=C1C#N (stereo not given),18µM*,-34%,i,0%,?
O=C(Oc1c(Cl)cc(Cl)c2cccnc12)c1cccs1,?,19%,i,-1%,-19%
O=C(c1ccc2c(c1)OCO2)N1CCCC1,-9%,7%,10µM*,-1%,10%
COc1ccc(N2CCN(C(=O)c3cn(CC(C)C)c(=O)c4c3c3ccccc3n4C)CC2)cc1,-12%,/,?,/,/
SMILES,ALOX12 inh,gsp agonist,FUS suppressor,Mito fusion act,gsp antagonist
Cc1cccc(C(=O)NC(=S)NNC(=O)c2ccccc2Cl)c1,40µM*,47%,/,-12%,6%
COc1nc(-c2ccccc2)c2cc(Br)ccc2n1,203%,13µM*,i,/,3%
c1ccc(-c2cc3n(c2)CCc2ccccc2-3)cc1,6.3µM*!,2%,i,0%,0%
O=C(CSc1nc2cc(Cl)ccc2o1)Nc1ccc(N2CCOCC2)cc1,-18%,11%,i,0%,-13%
O=C(C1=C(O)C(=O)N(CCN2CCOCC2)C1c1cccnc1)c1cc2ccccc2o1 (stereo not given),-24%,?,i,6%,19%
COc1ccc(C(NC(=O)/C=C/c2ccco2)c2ccc(OC)cc2)cc1,45µM*,5%,/,-8%,-1%
CCN(CC)CCCNC(=O)c1cc(-c2ccc(OC)cc2)nc2ccccc12,6.3µM*,/,/,/,/
CSc1ccc(S(=O)(=O)N(C)Cc2ccccc2)cc1,15%,-24%,i,18%,35µM*
